Experimental data as given in paper PMC7862700, “An all-to-all approach to the identification of sequence-specific readers for epigenetic DNA modifications on cytosine”.

Columns and labels:
Assay in all cases: DAPPL (digital affinity profiling via proximity ligation, sequencing); 10 mM Tris-HCl pH 7.5, 50 mM NaCl, 1 mM DTT, 4% glycerol, room temperature, 30 min; GST-TFs on glutathione beads, 16-mer random dsDNA library, 0.1% formaldehyde crosslink after washing; high values mean tight binding
Details in all cases: protein: recombinant; tags: N-terminal GST; dsDNA, one strand shown
[1] = molecular target: T1, ERF (Homo sapiens, UniProt P50548 1-548)
T1 sequence: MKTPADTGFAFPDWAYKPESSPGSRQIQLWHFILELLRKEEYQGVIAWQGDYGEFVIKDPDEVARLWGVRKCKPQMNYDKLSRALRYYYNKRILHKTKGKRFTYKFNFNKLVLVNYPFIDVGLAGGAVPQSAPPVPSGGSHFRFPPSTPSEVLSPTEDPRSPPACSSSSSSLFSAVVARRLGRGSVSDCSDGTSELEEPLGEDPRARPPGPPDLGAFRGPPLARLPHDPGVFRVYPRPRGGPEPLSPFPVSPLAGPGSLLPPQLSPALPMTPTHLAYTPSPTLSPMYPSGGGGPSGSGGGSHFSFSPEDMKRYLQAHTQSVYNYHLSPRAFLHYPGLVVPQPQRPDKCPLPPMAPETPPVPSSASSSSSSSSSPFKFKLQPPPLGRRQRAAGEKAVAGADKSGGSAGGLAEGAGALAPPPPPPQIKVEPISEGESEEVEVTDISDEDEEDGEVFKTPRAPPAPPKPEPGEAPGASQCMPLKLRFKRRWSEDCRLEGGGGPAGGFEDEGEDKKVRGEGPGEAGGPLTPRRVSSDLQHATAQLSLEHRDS
How it was run: (§1)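 Human transcription factors carrying a GST fusion were produced in yeast, bound to glutathione beads, tagged with DNA barcodes and pooled together with a tag-only sample. Each pool was held with 200 nmole of a random double-stranded 16-mer DNA library in Tris/NaCl/DTT/glycerol buffer for 30 min at room temperature, then washed, crosslinked in 0.1% formaldehyde, proximity-ligated with BsaI/T4 ligase (1 h, 37 °C), PCR-amplified and sequenced on an Illumina NextSeq500. Binding signal is the read frequency of each hexamer for a given factor divided by its frequency in the tag-only sample.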

[2] = molecular target: T2, ETV3L (Homo sapiens, UniProt Q6ZN32 1-361)
T2 sequence: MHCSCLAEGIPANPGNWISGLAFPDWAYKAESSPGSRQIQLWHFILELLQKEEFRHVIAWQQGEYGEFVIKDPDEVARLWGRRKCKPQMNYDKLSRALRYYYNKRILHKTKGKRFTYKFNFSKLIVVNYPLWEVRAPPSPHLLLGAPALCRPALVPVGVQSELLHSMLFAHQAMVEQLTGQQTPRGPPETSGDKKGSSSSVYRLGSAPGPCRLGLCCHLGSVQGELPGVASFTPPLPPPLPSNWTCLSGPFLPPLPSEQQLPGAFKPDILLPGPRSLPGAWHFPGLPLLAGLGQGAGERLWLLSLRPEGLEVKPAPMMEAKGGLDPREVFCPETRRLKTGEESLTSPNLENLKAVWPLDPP
How it was run: as §1

[3] = molecular target: T3, ETS2 (Homo sapiens, UniProt P15036 1-469)
T3 sequence: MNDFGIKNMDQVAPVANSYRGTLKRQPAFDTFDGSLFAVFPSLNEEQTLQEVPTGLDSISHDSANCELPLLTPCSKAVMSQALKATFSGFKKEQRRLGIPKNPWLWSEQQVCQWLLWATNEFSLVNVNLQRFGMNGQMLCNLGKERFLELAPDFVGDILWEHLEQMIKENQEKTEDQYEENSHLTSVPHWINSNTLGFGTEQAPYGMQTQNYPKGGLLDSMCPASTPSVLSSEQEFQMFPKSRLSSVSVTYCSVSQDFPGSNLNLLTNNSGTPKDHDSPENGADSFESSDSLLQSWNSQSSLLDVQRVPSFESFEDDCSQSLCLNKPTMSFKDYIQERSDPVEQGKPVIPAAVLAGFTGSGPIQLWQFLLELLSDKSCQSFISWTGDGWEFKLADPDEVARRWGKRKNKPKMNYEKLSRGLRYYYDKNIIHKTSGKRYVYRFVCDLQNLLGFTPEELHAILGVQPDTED
How it was run: as §1

[4] = molecular target: T4, SPDEF (Homo sapiens, UniProt O95238 1-335)
T4 sequence: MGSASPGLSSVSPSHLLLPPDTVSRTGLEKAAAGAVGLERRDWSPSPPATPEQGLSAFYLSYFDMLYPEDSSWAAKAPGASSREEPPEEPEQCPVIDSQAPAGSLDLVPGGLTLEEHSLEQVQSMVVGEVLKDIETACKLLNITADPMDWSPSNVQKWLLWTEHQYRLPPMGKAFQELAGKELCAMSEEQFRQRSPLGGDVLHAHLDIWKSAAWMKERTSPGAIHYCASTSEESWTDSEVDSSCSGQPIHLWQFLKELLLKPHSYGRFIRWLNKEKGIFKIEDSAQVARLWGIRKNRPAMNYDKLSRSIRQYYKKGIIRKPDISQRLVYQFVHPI
How it was run: as §1

[5] = molecular target: T5, ETV7 (Homo sapiens, UniProt Q9Y603 1-341)
T5 sequence: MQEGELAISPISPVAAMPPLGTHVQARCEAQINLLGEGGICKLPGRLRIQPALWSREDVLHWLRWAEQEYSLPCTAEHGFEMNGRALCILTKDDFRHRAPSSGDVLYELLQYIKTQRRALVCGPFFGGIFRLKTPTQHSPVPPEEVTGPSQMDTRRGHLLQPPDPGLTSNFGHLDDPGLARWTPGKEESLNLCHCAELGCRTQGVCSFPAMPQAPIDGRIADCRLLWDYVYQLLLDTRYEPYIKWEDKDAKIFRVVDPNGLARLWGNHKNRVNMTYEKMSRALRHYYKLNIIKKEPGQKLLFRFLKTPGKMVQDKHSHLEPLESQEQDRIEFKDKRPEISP
How it was run: as §1

[6] = molecular target: T6, ELF5 (Homo sapiens, UniProt Q9UKW6-2 1-255)
T6 sequence: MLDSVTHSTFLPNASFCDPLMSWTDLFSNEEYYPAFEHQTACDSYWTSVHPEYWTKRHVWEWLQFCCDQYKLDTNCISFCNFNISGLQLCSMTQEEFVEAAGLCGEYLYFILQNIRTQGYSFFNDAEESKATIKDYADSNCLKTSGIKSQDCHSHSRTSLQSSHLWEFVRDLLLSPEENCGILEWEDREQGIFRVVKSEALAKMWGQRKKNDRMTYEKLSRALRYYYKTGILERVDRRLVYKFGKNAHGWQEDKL
How it was run: as §1

[7] = molecular target: T7, ETV3 (Homo sapiens, UniProt P41162-2 1-143)
T7 sequence: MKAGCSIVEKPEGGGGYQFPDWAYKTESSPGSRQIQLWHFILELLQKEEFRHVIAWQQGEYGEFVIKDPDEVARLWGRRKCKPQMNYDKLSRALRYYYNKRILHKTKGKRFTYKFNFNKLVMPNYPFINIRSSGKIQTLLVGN
How it was run: as §1

[8] = molecular target: ETV6 (Homo sapiens, UniProt P41212 1-452)
ETV6, sequence (P41212 whole entry): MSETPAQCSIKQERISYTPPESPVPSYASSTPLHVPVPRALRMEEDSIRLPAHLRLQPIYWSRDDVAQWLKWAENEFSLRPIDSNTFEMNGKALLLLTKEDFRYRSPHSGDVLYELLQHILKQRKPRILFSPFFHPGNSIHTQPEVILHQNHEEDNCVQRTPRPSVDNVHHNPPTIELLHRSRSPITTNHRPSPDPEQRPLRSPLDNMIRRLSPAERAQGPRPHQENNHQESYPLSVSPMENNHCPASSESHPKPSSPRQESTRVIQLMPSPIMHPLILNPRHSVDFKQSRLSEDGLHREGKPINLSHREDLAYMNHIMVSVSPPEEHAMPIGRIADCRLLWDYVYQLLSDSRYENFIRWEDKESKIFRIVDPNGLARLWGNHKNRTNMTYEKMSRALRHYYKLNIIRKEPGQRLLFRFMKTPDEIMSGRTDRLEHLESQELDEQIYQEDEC
How it was run: as §1

Sequence | binding signal [1] | binding signal [2] | binding signal [3] | binding signal [4] | binding signal [5] | binding signal [6] | binding signal [7] | binding signal [8]
GCATCC | 1.43 fold enrichment (6-mer frequency, TF over GST control) | 1.56 fold enrichment (6-mer frequency, TF over GST control) | 1.61 fold enrichment (6-mer frequency, TF over GST control) | 2.71 fold enrichment (6-mer frequency, TF over GST control) | 1.43 fold enrichment (6-mer frequency, TF over GST control) | 1.64 fold enrichment (6-mer frequency, TF over GST control) | 1.62 fold enrichment (6-mer frequency, TF over GST control) | 1.57 fold enrichment (6-mer frequency, TF over GST control)
CCCTGC | 1.18 fold enrichment (6-mer frequency, TF over GST control) | 1.18 fold enrichment (6-mer frequency, TF over GST control) | 1.12 fold enrichment (6-mer frequency, TF over GST control) | 1.11 fold enrichment (6-mer frequency, TF over GST control) | 1.22 fold enrichment (6-mer frequency, TF over GST control) | 1.2 fold enrichment (6-mer frequency, TF over GST control) | 1.22 fold enrichment (6-mer frequency, TF over GST control) | 1.2 fold enrichment (6-mer frequency, TF over GST control)
CGACCG | 1.17 fold enrichment (6-mer frequency, TF over GST control) | 1.28 fold enrichment (6-mer frequency, TF over GST control) | 1.22 fold enrichment (6-mer frequency, TF over GST control) | 1.22 fold enrichment (6-mer frequency, TF over GST control) | 1.13 fold enrichment (6-mer frequency, TF over GST control) | 1.12 fold enrichment (6-mer frequency, TF over GST control) | 1.12 fold enrichment (6-mer frequency, TF over GST control) | 1.18 fold enrichment (6-mer frequency, TF over GST control)
GGTAAT | 1.13 fold enrichment (6-mer frequency, TF over GST control) | 1.06 fold enrichment (6-mer frequency, TF over GST control) | 1.08 fold enrichment (6-mer frequency, TF over GST control) | 1.11 fold enrichment (6-mer frequency, TF over GST control) | 1.14 fold enrichment (6-mer frequency, TF over GST control) | 1.16 fold enrichment (6-mer frequency, TF over GST control) | 1.06 fold enrichment (6-mer frequency, TF over GST control) | 1.16 fold enrichment (6-mer frequency, TF over GST control)
CAGGAT | 1.15 fold enrichment (6-mer frequency, TF over GST control) | 1.3 fold enrichment (6-mer frequency, TF over GST control) | 1.19 fold enrichment (6-mer frequency, TF over GST control) | 2.03 fold enrichment (6-mer frequency, TF over GST control) | 1.09 fold enrichment (6-mer frequency, TF over GST control) | 1.28 fold enrichment (6-mer frequency, TF over GST control) | 1.22 fold enrichment (6-mer frequency, TF over GST control) | 1.19 fold enrichment (6-mer frequency, TF over GST control)
CCTCGC | 1.31 fold enrichment (6-mer frequency, TF over GST control) | 1.53 fold enrichment (6-mer frequency, TF over GST control) | 1.41 fold enrichment (6-mer frequency, TF over GST control) | 1.42 fold enrichment (6-mer frequency, TF over GST control) | 1.48 fold enrichment (6-mer frequency, TF over GST control) | 1.41 fold enrichment (6-mer frequency, TF over GST control) | 1.45 fold enrichment (6-mer frequency, TF over GST control) | 1.25 fold enrichment (6-mer frequency, TF over GST control)
TTAAGT | 1.12 fold enrichment (6-mer frequency, TF over GST control) | 1.15 fold enrichment (6-mer frequency, TF over GST control) | 1.16 fold enrichment (6-mer frequency, TF over GST control) | 1.31 fold enrichment (6-mer frequency, TF over GST control) | 1.19 fold enrichment (6-mer frequency, TF over GST control) | 1.12 fold enrichment (6-mer frequency, TF over GST control) | 1.12 fold enrichment (6-mer frequency, TF over GST control) | 1.19 fold enrichment (6-mer frequency, TF over GST control)
AAAGAT | 1.24 fold enrichment (6-mer frequency, TF over GST control) | 1.17 fold enrichment (6-mer frequency, TF over GST control) | 1.16 fold enrichment (6-mer frequency, TF over GST control) | 1.23 fold enrichment (6-mer frequency, TF over GST control) | 1.12 fold enrichment (6-mer frequency, TF over GST control) | 1.15 fold enrichment (6-mer frequency, TF over GST control) | 1.28 fold enrichment (6-mer frequency, TF over GST control) | 1.17 fold enrichment (6-mer frequency, TF over GST control)
